Read-out in test [1]: E-selectin (Homo sapiens) (UniProt P16581)
In words: BSK_SAg_Eselectin: BioMAP Diversity Plus: SAg Assay for Eselectin Biomarker Activity (AID 2283091). Particulars: primary human HUVEC with PBMC; actives raise or lower the signal. In outline:
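Human umbilical vein endothelial cells co-cultured with peripheral blood mononuclear cells, SAg system. E-selectin is measured by ELISA 24 h after dosing and fitted bidirectionally against DMSO. Cytotoxicity is checked by SRB staining of parallel cultures.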

Read-out in test [2]: Monokine induced gamma interferon (MIG), CXCL9 (gene 4283)
The test can be described thus: BSK_SAg_MIG: BioMAP Diversity Plus: SAg Assay for Monokine induced gamma interferon (MIG) Biomarker Activity (AID 2283092). Particulars: primary human HUVEC with PBMC; actives raise or lower the signal. In outline:
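Measures CXCL9 protein by ELISA in a human vascular primary-cell co-culture (umbilical vein endothelium with PBMC) 24 h after chemical addition. Activity is scored up or down from the DMSO control.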

The nature of test [3]: BSK_SAg_PBMCCytotoxicity: PBMC Cytotoxicity Assessment in the BioMAP Diversity Plus: SAg Assay (AID 2283093).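 Further: PBMC viability measured as Alamar Blue reduction fluorescence at 546/580 nm; fitted both ways against DMSO so a hit may be loss or gain of signal.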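 On AC50: PBMC superantigen activated with SEB plus TSST-1 one hour after compound addition.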 Particulars: primary human HUVEC with PBMC. In short, it runs like this:
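HUVEC/PBMC co-culture; PBMC exposed to chemical 1 h before SEB and TSST-1 activation (20 ng/mL each), incubated 90 h, then Alamar Blue 6 h, fluorescence 546/580 nm. Bidirectional fit versus DMSO baseline.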

Read-out in test [4]: Interleukin-8 (IL8), CXCL8 (gene 3576)
The test can be described thus: BSK_SAg_IL8: BioMAP Diversity Plus: SAg Assay for Interleukin-8 (IL8) Biomarker Activity (AID 2283094). Particulars: primary human HUVEC with PBMC; actives raise or lower the signal. In short, it runs like this:
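ELISA read-out of IL-8 in a primary human vascular co-culture (umbilical vein endothelium plus PBMC), taken 24 h after compound addition. Values derive from bidirectional fits against DMSO negative controls.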

Test [5] in a line: BSK_SAg_Proliferation: Cell Proliferation Assessment in the BioMAP Diversity Plus: SAg Assay (AID 2283095).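 Further: relative cell number as total protein by SRB absorbance in sub-confluent culture.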 Particulars: primary human HUVEC with PBMC. In outline:
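Cells (endothelium plus PBMC, human primary) were dosed with chemical, cultured 96 h, fixed in 10% TCA and stained with 0.1% SRB. Absorbance at 560 nm gave relative protein, fitted bidirectionally relative to DMSO.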

The nature of test [6]: BSK_SAg_SRB: Viability Assessment in the BioMAP Diversity Plus: SAg Assay (AID 2283096).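 Further: cells read one day after compound addition; hits may be either gain or loss of signal compared with DMSO.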 Particulars: primary human HUVEC with PBMC. In outline:
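Human umbilical vein endothelial cells co-cultured with PBMC, read 24 h after compound dosing. Total protein measured by sulforhodamine B staining (0.1% SRB after 10% TCA fixation, absorbance 560 nm); bidirectional fit versus DMSO baseline.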

Test [7] addresses human CYP2B6, CYP2B6 (gene 1555) (UniProt P20813). The test can be described thus: NVS_ADME_hCYP2B6: NovaScreen (NVS) CYP450-related Enzyme Activity (ADME) Assay for human CYP2B6 (AID 2283101; active means hit-call score of the fitted dose curve at least 0.9, where 1 is the maximum). In short, it runs like this: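 Recombinant protein, specific fluorescent substrate, read at 1 h post-dosing. Primary: single 10 uM, duplicate; follow-up: concentration series. Activity = signal loss vs acetonitrile baseline, with positive and negative controls on every plate.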

In test [8] the target is human CYP1A1, CYP1A1 (gene 1543) (UniProt P04798). In words: NVS_ADME_hCYP1A1: NovaScreen (NVS) CYP450-related Enzyme Activity (ADME) Assay for human CYP1A1 (AID 2283100; active means hit-call score of the fitted dose curve at least 0.9, where 1 is the maximum). In outline:
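Recombinant CYP1A1 with a fluorogenic substrate, cell-free, read 1 h after dosing; acetonitrile as negative control. Single-concentration screen at 10 uM in duplicate, then concentration-response up to 20 uM for chemicals meeting ~30% inhibition threshold.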

Test [9] has as its target human CYP1A2, CYP1A2 (gene 1544) (UniProt P05177). The test can be described thus: NVS_ADME_hCYP1A2: NovaScreen (NVS) CYP450-related Enzyme Activity (ADME) Assay for human CYP1A2 (AID 2283102; active means hit-call score of the fitted dose curve at least 0.9, where 1 is the maximum;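 further: potency for inhibition since loss of fluorescence marks reduced CYP1A2 activity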). In outline: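 Recombinant human CYP1A2 from insect cells, cell-free, fluorogenic substrate; read 0.5 h after dosing with loss of fluorescence signal indicating inhibition. Primary screen in duplicate at 10 uM, acetonitrile as negative control.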

The target of test [10] is human CYP19A1, CYP19A1 (gene 1588) (UniProt P11511). The test can be described thus: NVS_ADME_hCYP19A1: NovaScreen (NVS) CYP450-related Enzyme Activity (ADME) Assay for human CYP19A1 (AID 2283098; active means hit-call score of the fitted dose curve at least 0.9, where 1 is the maximum). In short, it runs like this:
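Recombinant enzyme in a cell-free format, read 0.5 h after dosing by fluorescence from a fluorogenic substrate. Loss of signal was fitted against acetonitrile as baseline. Primary screen in duplicate at 10 uM, actives then tested in concentration series.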

Values joined by “and” are separate entries in the source; they are usually repeats but may differ in a detail not shown here. Identical values can stand only once. Records with an inconclusive call do not appear. Active and inactive are the calls of the source. How the source made its calls, unless noted: active means hit-call score of the fitted dose curve at least 0.9, where 1 is the maximum; inactive means score below 0.9.

Sequence of E-selectin (Homo sapiens) (P16581 whole entry, looked up): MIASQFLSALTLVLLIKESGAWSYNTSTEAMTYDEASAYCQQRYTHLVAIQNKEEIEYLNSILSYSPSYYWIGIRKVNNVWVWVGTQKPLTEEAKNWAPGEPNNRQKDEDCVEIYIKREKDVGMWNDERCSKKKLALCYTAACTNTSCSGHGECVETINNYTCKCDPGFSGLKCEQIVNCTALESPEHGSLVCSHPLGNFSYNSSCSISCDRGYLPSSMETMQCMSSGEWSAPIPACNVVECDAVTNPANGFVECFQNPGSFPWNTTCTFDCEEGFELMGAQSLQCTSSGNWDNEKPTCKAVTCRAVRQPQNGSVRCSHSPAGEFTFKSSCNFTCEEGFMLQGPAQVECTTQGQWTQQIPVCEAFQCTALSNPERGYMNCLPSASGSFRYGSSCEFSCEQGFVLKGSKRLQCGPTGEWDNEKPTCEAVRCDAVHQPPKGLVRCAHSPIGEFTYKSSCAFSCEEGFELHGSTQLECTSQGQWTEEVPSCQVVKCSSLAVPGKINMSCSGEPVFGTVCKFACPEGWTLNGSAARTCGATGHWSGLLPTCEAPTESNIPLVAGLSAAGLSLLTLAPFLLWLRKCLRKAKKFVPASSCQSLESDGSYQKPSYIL
Sequence of human CYP1A2, CYP1A2 (gene 1544) (P05177 whole entry, looked up): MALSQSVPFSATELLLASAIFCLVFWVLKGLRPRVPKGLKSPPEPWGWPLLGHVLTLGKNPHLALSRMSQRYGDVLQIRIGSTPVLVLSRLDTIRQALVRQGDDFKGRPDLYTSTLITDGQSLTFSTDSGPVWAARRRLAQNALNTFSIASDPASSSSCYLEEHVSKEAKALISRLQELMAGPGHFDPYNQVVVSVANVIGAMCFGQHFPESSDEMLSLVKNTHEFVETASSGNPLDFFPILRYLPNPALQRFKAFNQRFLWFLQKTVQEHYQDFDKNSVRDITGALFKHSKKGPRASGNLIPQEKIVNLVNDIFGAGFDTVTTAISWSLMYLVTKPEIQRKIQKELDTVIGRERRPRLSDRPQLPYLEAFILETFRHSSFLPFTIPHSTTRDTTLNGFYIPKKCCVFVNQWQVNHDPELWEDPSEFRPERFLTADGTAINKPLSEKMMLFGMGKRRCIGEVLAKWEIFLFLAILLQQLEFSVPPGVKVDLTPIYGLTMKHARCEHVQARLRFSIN
Sequence of human CYP19A1, CYP19A1 (gene 1588) (P11511 whole entry, looked up): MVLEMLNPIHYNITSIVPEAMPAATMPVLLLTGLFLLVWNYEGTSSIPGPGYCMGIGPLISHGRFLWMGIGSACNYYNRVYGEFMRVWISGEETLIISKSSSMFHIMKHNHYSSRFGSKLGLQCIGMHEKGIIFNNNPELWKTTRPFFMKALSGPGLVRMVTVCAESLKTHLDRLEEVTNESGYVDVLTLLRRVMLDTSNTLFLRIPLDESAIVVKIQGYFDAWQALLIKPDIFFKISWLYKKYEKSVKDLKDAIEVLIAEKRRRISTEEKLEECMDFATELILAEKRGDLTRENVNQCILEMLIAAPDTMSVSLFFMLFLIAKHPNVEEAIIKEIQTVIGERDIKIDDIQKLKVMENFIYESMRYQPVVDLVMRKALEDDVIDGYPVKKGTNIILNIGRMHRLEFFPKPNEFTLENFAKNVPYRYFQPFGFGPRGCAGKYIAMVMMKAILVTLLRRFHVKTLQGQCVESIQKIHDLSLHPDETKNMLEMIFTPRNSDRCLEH
Sequence of human CYP2B6, CYP2B6 (gene 1555) (P20813 whole entry, looked up): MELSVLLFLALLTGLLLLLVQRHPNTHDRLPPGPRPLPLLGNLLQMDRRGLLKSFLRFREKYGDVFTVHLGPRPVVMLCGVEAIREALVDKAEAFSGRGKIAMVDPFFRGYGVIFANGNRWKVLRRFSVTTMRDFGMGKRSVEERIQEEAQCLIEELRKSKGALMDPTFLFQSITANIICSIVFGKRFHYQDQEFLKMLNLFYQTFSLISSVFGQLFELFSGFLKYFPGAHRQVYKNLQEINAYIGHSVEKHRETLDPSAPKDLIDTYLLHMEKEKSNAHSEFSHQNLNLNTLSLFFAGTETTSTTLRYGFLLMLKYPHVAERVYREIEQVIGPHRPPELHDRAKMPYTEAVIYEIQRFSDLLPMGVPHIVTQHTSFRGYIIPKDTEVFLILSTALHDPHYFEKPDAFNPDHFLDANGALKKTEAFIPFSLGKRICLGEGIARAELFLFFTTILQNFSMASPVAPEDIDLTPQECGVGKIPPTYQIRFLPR
Sequence of human CYP1A1, CYP1A1 (gene 1543) (P04798 whole entry, looked up): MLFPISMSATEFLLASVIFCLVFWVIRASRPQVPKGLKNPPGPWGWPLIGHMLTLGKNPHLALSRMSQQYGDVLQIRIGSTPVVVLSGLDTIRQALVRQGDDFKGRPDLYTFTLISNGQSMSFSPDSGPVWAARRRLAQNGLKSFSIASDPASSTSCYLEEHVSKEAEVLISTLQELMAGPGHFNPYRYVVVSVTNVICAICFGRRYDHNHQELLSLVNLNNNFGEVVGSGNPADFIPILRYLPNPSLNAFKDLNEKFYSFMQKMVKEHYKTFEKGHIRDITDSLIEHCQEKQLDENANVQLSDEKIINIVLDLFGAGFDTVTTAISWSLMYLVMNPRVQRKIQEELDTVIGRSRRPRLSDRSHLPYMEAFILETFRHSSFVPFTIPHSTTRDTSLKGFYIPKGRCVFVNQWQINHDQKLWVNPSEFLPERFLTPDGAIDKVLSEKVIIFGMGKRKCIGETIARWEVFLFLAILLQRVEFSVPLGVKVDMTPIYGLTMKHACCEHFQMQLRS

Turning to `CN(C)c1ccc(C(=C2C=CC(=[N+](C)C)C=C2)c2ccccc2)cc1`, the AC50 in test [1] is 0.0082 µM (active); in test [2] it was 0.132 µM (active); in [3] it was 0.481 µM (active); in test [4] it was 2.78 µM (active); in test [5], 0.0153 µM (active); in test [6], 0.0747 µM (active).
As for `CN(C)CCOC(c1ccccc1)c1ccccc1`, the outcome in test [1], in test [3], in test [4], in [5] and in test [6] was inactive.
With `Oc1cc2ccccc2cc1O`, the result in test [1], in test [3], in [4], in test [5] and in test [6] was inactive.
For `CN(Cc1cnc2nc(N)nc(N)c2n1)c1ccc(C(=O)N[C@@H](CCC(=O)O)C(=O)O)cc1`, the result in test [1], in [3], in test [4], in [6] and in test [7] was inactive. For the same compound, the AC50 in [5] was 3.39 µM (active) and 2.18 µM (active) and 1.17 µM (active).
For `CS(=O)(=O)c1ccc([C@@H](CC2CCCC2)C(=O)Nc2cnccn2)cc1Cl`, the outcome in [1], in [4] and in [6] was inactive. Moreover, the AC50 in [5] was 15.2 µM (active).
Turning to `CCCCCc1ccc(O)cc1`, the AC50 in [1] was 26.8 µM (active); in test [3], 13.5 µM (active); in test [4], 30.6 µM (active); in [5], 15.3 µM (active); in [6] it was 25.9 µM (active).
As to `O=C(NO)c1ccccc1`, the outcome in [1], in test [3], in test [4], in [5] and in test [6] was inactive.
Regarding `COc1cccc(O)c1`, the result in [1], in test [3], in [4], in [5] and in test [6] was inactive.
`CCCCC=O`: the result in test [1], in test [3], in [4], in [5] and in [6] was inactive.
For `OCCN1CN(CCO)CN(CCO)C1`, the AC50 is 20 µM (active) in test [1]; 27 µM (active) in [3]; 13.1 µM (active) in test [4]; 26 µM (active) in [5]; 33.4 µM (active) in test [6].
In the case of `Oc1c(Cl)cc(Cl)cc1Sc1cc(Cl)cc(Cl)c1O`, the AC50 is 8.08 µM (active) and 7.11 µM (active) in test [1]; 29.1 µM (active) and 30 µM (active) in test [3]; 4.54 µM (active) and 5.28 µM (active) in [4]; 5.29 µM (active) and 5.92 µM (active) in test [5]; 23.8 µM (active) and 17.2 µM (active) in [6].
For the compound `CCCCCC(C)OC(=O)COc1ccc(Cl)c2cccnc12` (stereo not drawn), the outcome in [8] was inactive. Also, the AC50 in [9] was 0.751 µM (active).
In the case of `C[C@]12CC[C@@H]3c4ccc(O)cc4CC[C@H]3[C@@H]1C[C@@H](O)[C@@H]2O`, the outcome in test [1], in test [3], in test [4], in [5] and in test [6] was inactive.
Take `Oc1ccc(Cc2ccccc2O)cc1`: the result in [1], in test [3], in test [4], in test [5] and in test [6] was inactive.
For `O=C1OC2(c3ccccc31)c1cc(I)c(O)c(I)c1Oc1c2cc(I)c(O)c1I`, the result in [3], in test [4], in test [5] and in [6] was inactive.
Consider `CCOC(=O)CN[C@@H](C(=O)N1CC[C@H]1C(=O)NCc1ccc(/C(N)=N/O)cc1)C1CCCCC1`, for which the result in [1], in [3], in [4], in [5] and in test [6] was inactive.
For `CC(C)(C)c1ccc(O)c(O)c1`, the AC50 is 19.2 µM (active) in test [1]; 3.06 µM (active) in test [3]; 20 µM (active) in [4]; 2.68 µM (active) in test [5]; 29.1 µM (active) in [6].
As to `C=CC(=O)OCCC(F)(F)C(F)(F)C(F)(F)C(F)(F)C(F)(F)C(F)(F)C(F)(F)C(F)(F)F`, the result in test [1], in [3], in test [4], in test [5] and in [6] was inactive.
As to `O=C(O)CCC(F)(F)C(F)(F)C(F)(F)C(F)(F)C(F)(F)C(F)(F)F`, the outcome in test [1], in test [3], in test [4], in test [5] and in test [6] was inactive.
Regarding `CN(CCO)S(=O)(=O)C(F)(F)C(F)(F)C(F)(F)C(F)(F)C(F)(F)C(F)(F)C(F)(F)C(F)(F)F`, the outcome in test [1], in test [3], in test [4], in test [5] and in [6] was inactive.
Turning to `COc1cc(OC)nc(NC(=O)NS(=O)(=O)Nc2ccccc2C(=O)N(C)C)n1`, the result in [1], in test [3], in test [4], in test [5] and in [6] was inactive.
For the compound `CCCCCCc1ccc(N)cc1`, the outcome in [10] was inactive.
For `CCCCCCCCCCCCCCCCCC[N+](C)(C)Cc1ccccc1`, the AC50 in test [1] is 4.86 µM (active); in test [3], 0.919 µM (active); in test [4], 10 µM (active); in [5], 0.312 µM (active); in [6], 2.67 µM (active).
As for `O=C(O)C(F)(F)OC(F)(F)C(F)(F)OC(F)(F)C(F)(F)OC(F)(F)C(F)(F)C(F)(F)C(F)(F)F`, the AC50 is 45.4 µM (active) and 49.9 µM (active) in [1]; 44.5 µM (active) and 45.8 µM (active) in test [3]; 30 µM (active) and 24.7 µM (active) in [4]; 49.6 µM (active) and 47.7 µM (active) in [5]; 51.5 µM (active) and 53.1 µM (active) in test [6].
With `CCCCC(CC)C(=O)OCCOCCOCCOCCOC(=O)C(CC)CCCC` (stereo not drawn), the outcome in test [1], in test [3], in test [4], in test [5] and in test [6] was inactive.
On to `O=C1c2ccc(O)c(O)c2C(=O)c2c(O)ccc(O)c21`, for which the result in [1], in test [3], in [4], in test [5] and in test [6] was inactive.
Regarding `Cc1ccc(C(=O)c2ccccc2)cc1`, the result in test [1], in test [3], in test [4], in [5] and in test [6] was inactive.
On to `CCCCCCCCCCCCCCC`, for which the outcome in [1], in [3], in test [4], in test [5] and in test [6] was inactive.
For the compound `O=C(c1ccccc1)c1ccccc1`, the result in test [1], in [3], in test [4], in test [5] and in test [6] was inactive.
`CC(=O)Nc1ccc(O)cc1`: the outcome in test [2], in [3], in test [4], in test [5] and in [6] was inactive.
For `CCCCC(CC)C(=O)O` (stereo not drawn), the result in test [1], in test [3], in test [4], in test [5] and in [6] was inactive.

A word on the AC50: it is the concentration giving half of the maximal activity seen.
